Source: PubChem (several laboratories)
Sampled rows, rich in hits. Any-hit rate of the full collection: about 3.8%.
tim10-1 inh = growth inhibitors of tim10-1 mutant yeast, primary screen, luminescence, uHTS; S. cerevisiae tim10-1 ts strain growth, BacTiter-Glo, 24 h; inhibition, % at 20 µM; 2.2% of 330,000 active; AID 463190, 2010;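 active means inhibition of at least 40%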;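 further: mutant grown at 25 °C; 0% = DMSO wells with yeast and 100% = wells holding no yeast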
Yeast superoxide = reduction of superoxide in aged yeast, primary screen, HTS; 0.18% of 330,000 active; superoxide response (% of plate mean), % at 10 µM; S. cerevisiae aged cells, superoxide DHE fluorescence; stronger effect = lower value; AID 2690, 2010;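 active means superoxide response under a set limit, about three screen SD below normal, cut at about 65% in these data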;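 further: yeast aged for seven days with compound at 30 °C before DHE staining; 100% = average MFI of all compound-treated wells on the plate with controls excluded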
TIM10 inh = growth inhibitors of isogenic TIM10 control yeast, primary screen, counter-screen for tim10-1 yeast inhibitor project, luminescence, uHTS; S. cerevisiae TIM10 strain growth, BacTiter-Glo luminescence, 24 h; inhibition, % at 10 µM; 1.4% of 330,000 active;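 active means inhibition of 40% or more at the single tested concentration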;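 further: wild-type TIM10 isogenic control strain grown at permissive 25 °C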
tim23-1 inh = growth inhibitors of tim23-1 mutant yeast, primary screen, luminescence, uHTS; S. cerevisiae tim23-1 growth, BacTiter-Glo luminescence, 24 h; inhibition, % at 20 µM; AID 463212, 2010; 1.3% of 330,000 active;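 active means growth inhibition of the mutant yeast at or above 50%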;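 further: temperature-sensitive mutant grown at 25 °C; plate controls were DMSO-treated mutant yeast for no effect and medium wells lacking yeast for full effect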
NLRP3 yeast inh = NALP3 inflammasome inhibitors in reconstituted yeast, primary screen, luminescence, uHTS; Yeast reconstituted NLRP3/ASC/caspase-1, beta-gal luminescence, 24 h; inhibition, % at 10 µM; 0.39% of 330,000 active;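 active means inhibition of 50% or more; inactive means inhibition below 50%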;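 further: plate controls were induced DMSO wells for no effect and uninduced yeast grown without galactose for full effect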
tim10-1 conf = growth inhibitors of tim10-1 mutant yeast, confirmation, single concentration, luminescence, S. cerevisiae | shares compounds with tim10-1 inh | AID 463213, 2010 | inhibition, % at 20 µM | 56% of 7,400 active | S. cerevisiae tim10-1 ts strain growth, BacTiter-Glo, 24 h;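 active means inhibition of yeast growth at or above a set limit in either of two repeat tests at 20 µM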;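 further: tim10-1 mutant grown at permissive 25 °C to find synthetic lethal compounds; 0% = DMSO yeast wells and 100% = medium wells without yeast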
tim10 confirm = growth inhibitors of wild-type TIM10 yeast, confirmation, counter-screen for tim10-1 synthetic lethality project, single concentration, luminescence, S. cerevisiae. AID 463215, 2010. shares compounds with TIM10 inh. S. cerevisiae tim10 strain growth, BacTiter-Glo luminescence, 24 h. inhibition, % at 10 µM. 63% of 4,600 active;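 active means inhibition of yeast growth at or above a set limit in either of two replicates at 10 µM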;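 further: this counterscreen used the strain with wild-type TIM10; 0% = yeast with DMSO and 100% = medium wells lacking yeast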
Starred values were filed as active, the others as inactive; / = no result shown.

SMILES | tim10-1 inh | Yeast superoxide | TIM10 inh | tim23-1 inh | NLRP3 yeast inh | tim10-1 conf | tim10 confirm
O=c1cc(-c2ccccc2)n(S(=O)(=O)c2ccccc2)o1 | 36 | 123 | 40 | 31 | 20 | / | /
O=[N+]([O-])c1nn(-c2ccc3c(c2)OCCO3)n(O)c1=NCc1ccccc1Cl | -3 | 104 | -4 | 2 | 24 | / | /
CCOC(=O)c1ccc(NC(=O)CC2C(=O)OCCN2CC)cc1 (configuration not stated) | 68* | 90 | 44* | 37 | 13 | 59* | 58*
Cc1cccc(C(=O)Nc2cccc(Br)c2)c1[N+](=O)[O-] | 58* | 111 | 65* | 43 | 1 | 54* | 50*
CC(c1ccco1)N(C(=O)C12CC3CC(CC(C3)C1)C2)c1ccccn1 (configuration not stated) | 43* | 82 | 46* | 44 | -1 | 36* | -24
Clc1ccc(CN2CCc3c([nH]c4ccccc34)C2)cc1Cl | 75* | 104 | 41* | 42 | 19 | 75* | 58*
O=C(Nc1ccccc1C(=O)NCc1ccccc1)c1ccco1 | 38 | 102 | 34 | 32 | 14 | / | /
COc1ccc(NC(=O)C2CCCN(c3ncccn3)C2)cc1 (configuration not stated) | -7 | 100 | -2 | -4 | 22 | / | /
O=C(CSc1nc2ccccc2[nH]1)Nc1ccc(N2CCOCC2)cc1 | 1 | 105 | 2 | 10 | 20 | / | /
Cc1cccc(C)c1NC(=O)CNC(=O)CCNC(=O)c1ccco1 | 19 | 110 | 4 | 3 | 19 | / | /
COC(=O)[C@H]1C[C@@H]1[C@H](NC(=O)c1cccnc1)c1ccccc1 | -3 | 97 | -3 | 19 | 18 | / | /
CCOc1cccc(/C=C/c2ccc3cccc(O)c3n2)c1O | 28 | 121 | 28 | 32 | -8 | / | /
CSCC[C@H](NC(=O)c1cc2c([nH]c3ccccc32)c(-c2ccccc2)n1)C(=O)O | 11 | 86 | 5 | 7 | 11 | / | /
O=C(CN1CCN(S(=O)(=O)c2ccc3ccccc3c2)CC1)Nc1ccc2c(c1)CCC2 | 44* | 98 | 53* | 27 | 15 | 46* | 13
CCOc1ccccc1NC(=O)C1C2CCC3C(CCC21)C3(Cl)Cl (configuration not stated) | 40 | 131 | 47* | 32 | 0 | 31* | 43*
O=c1c(Cl)c(NCc2ccc(F)cc2)cnn1C12CC3CC(CC(C3)C1)C2 | 47* | 91 | 52* | 44 | 31 | 38* | -2
Cc1ccccc1NC1=NC(=S)N(c2ccccc2)C12CCCCC2 | 54* | 93 | 50* | 50 | 9 | 46* | -39
Fc1ccc(-c2cc(-c3ccccc3)nc(-n3cccn3)n2)cc1 | 51* | 91 | 59* | 42 | 7 | 46* | 46*
COCCCn1c(SCC(=O)n2c(C)c(C)c3ccccc32)nnc1-c1ccoc1C | 44* | 97 | 40* | 34 | 17 | 33* | -6
COc1ccc(C2CC(C(F)(F)F)n3nc(C(=O)NCCCn4ccnc4)cc3N2)cc1OC (configuration not stated) | 9 | 108 | 4 | -5 | 6 | / | /
C/C(=N\OCC(=O)NC12CC3CC(CC(C3)C1)C2)c1cc2ccccc2o1 | 45* | 100 | 40* | 19 | 10 | 22 | 36*
CCc1ccc2c(c1)C1(NN=C(c3cccc4ccccc34)S1)C(=O)N2 (configuration not stated) | 54* | 114 | 55* | 50 | 28 | 47* | 59*
COc1ccc(OC)c(-c2csc(NC(=O)CSCc3c(C)noc3C)n2)c1 | 13 | 100 | -1 | 16 | 17 | / | /
COc1ccccc1C(c1nnnn1CCc1ccccc1)N1CCCCCC1 (configuration not stated) | 42* | 106 | 43* | 41 | 9 | 26 | -22
N/C(=N\OC(=O)c1ccc(Cl)c(Cl)c1)c1cccnc1 | 60* | 106 | 72* | 5 | -14 | 47* | 76*
SMILES | tim10-1 inh | Yeast superoxide | TIM10 inh | tim23-1 inh | NLRP3 yeast inh | tim10-1 conf | tim10 confirm
CN(C)c1ccc(NC2=C(Cl)C(=O)c3ccccc3C2=O)cc1 | 62* | 153 | 68* | 44 | 16 | 63* | 60*
O=C(NN=C1c2ccccc2-c2ccccc21)c1ccccn1 | 41* | 80 | 48* | 20 | 15 | 25 | 39*
CC(=O)Nc1ccc(-c2nnn(CC(=O)c3ccc(F)cc3)n2)cc1Cl | -34 | 101 | 33 | -11 | 3 | / | /
CCN1CCc2c(sc(NC(=O)c3ccc(S(=O)(=O)N(C)c4ccccc4)cc3)c2C(=O)NC)C1 | 8 | 91 | 8 | 0 | 37 | / | /
CCS(=O)(=O)c1ncc(Cl)c(C(=O)Nc2ccc(S(=O)(=O)N3CCCC(C)C3)cc2)n1 (configuration not stated) | 43* | 104 | -3 | 39 | 16 | -3 | /
O=C(NC(=S)Nc1nc2c(s1)CSc1ccccc1-2)c1ccccc1 | 48* | 123 | 44* | 45 | 35 | 19 | 30*
O=C(CC1SC(=O)N(c2ccccc2)C1=O)Nc1ccccc1 (configuration not stated) | 38 | 129 | 16 | 22 | 5 | / | /
COc1ccc(/C=C/C(=O)OC(C)CN2CCCCC2)cc1 (configuration not stated) | -15 | 87 | -23 | -8 | 4 | / | /
CC(C)Cn1c(-c2csc3c2CCCC3)n[nH]c1=S | 48* | 83 | 44* | 40 | 21 | 20 | 40*
Cc1ccc(CN(C)C(=O)c2c(C)nn(-c3ccccc3)c2C)cc1 | 8 | 91 | 8 | 14 | 10 | / | /
O=C(O)c1ccc(N2CCc3ccccc32)c([N+](=O)[O-])c1 | 3 | 108 | 17 | 2 | 6 | / | /
c1ccc(-c2oc3ncnc(NCCCN4CCOCC4)c3c2-c2ccccc2)cc1 | 22 | 96 | -23 | 13 | 36 | / | /
O=C(CN1CCN(c2ccc(O)cc2)CC1)NCC(=O)Nc1ccc(F)c(F)c1F | -9 | 86 | 0 | -10 | 6 | / | /
N/C(=N\OC(=O)c1ccc(Br)cc1)c1ccccc1 | 55* | 98 | 50* | 40 | 15 | 52* | 67*
CN1CCN(C2=C(NS(=O)(=O)c3cccs3)C(=O)c3ccccc3C2=O)CC1 | 28 | 121 | -5 | 6 | 0 | / | /
C[n+]1c(/C=C/c2ccc(O)cc2)ccc2ccccc21 | 18 | 92 | 38 | 27 | 29 | / | /
COc1ccc(Cn2c(-c3ccc(Br)cc3)c[n+]3ccccc23)cc1 | 48* | 97 | 55* | 8 | 18 | 30* | 25
COc1ccccc1-c1c(C)nn2c(N3CCCCCC3)cc(C)nc12 | 56* | 99 | 41* | 49 | 33 | 41* | 34*
O=C(CCN1C(=O)/C(=C\c2ccccc2)SC1=S)N1CCCCC1 | 34 | 106 | 25 | 46 | 36 | / | /
